Data as given in PubChem BioAssay AID770 (SRMLSC, 2007).
The campaign covered roughly 3,300 compounds. Fewer than 10 were called active.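 How the source made its calls: active means growth inhibition above 90% in viable cell count at a single dose; inactive means growth inhibition below 90%.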 Not all results are given here.

Test: HT29 colon tumor cell growth inhibition, primary screen, imaging, high content imaging, 24 h, CellTiter-Glo (AID 770);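 on condensed nuclei: share of cells whose nuclear area falls below control median minus 1.5 SD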
Details: HT29 cell number by imaging, at 10 µM, stronger effect = higher value; for condensed nuclei: measured here: percent cells with condensed nuclei
[1] = measured here: ATP CellTiter-Glo viability

SMILES | growth inhibition | growth inhibition [1] [%] | condensed nuclei [%]
O=C(NCCN1CCCCC1)c1ccc(=O)oc1 | -6.93% (inactive) | -12.9 | 2.43
O=C(c1cccc2ccccc12)N1CCC(N2CCN(c3ccccc3)CC2)CC1 | -27.1% (inactive) | -18.2 | 3.56
CCOC(=O)C1=C(C)NC(SCC(=O)Nc2nc(C)cs2)=C(C#N)C1c1cccs1 (configuration not stated) | 7.8% (inactive) | 22.8 | 5.36
COc1cc(C)nc(N(C)S(=O)(=O)c2ccccc2Cl)n1 | 7.98% (inactive) | -1.53 | 3.59
C=CCOc1ccc(C2/C(=C(\O)c3ccc(F)cc3)C(=O)C(=O)N2CCCN(C)C)cc1 (configuration not stated) | 12.6% (inactive) | -2.77 | 0.82
CC1CCN(c2[nH]c(=S)c(C#N)c3c2CCCC3)CC1 | 2.28% (inactive) | -10.9 | 1.9
Cc1[nH]c(=O)[nH]c(=O)c1S(=O)(=O)N1CCCC1 | 7.67% (inactive) | -13.2 | 3.07
CSC1=C(C#N)C(c2ccc(C)s2)CC(=O)N1 (configuration not stated) | 22.7% (inactive) | 4.49 | 3.3
O=S(=O)(/C=C/c1ccccc1)Nc1ccc2c(c1)OCO2 | -3.8% (inactive) | -13.4 | 3.87
C=C(C)CSC1=C(C#N)C(c2ccsc2)CC(=O)N1 (configuration not stated) | -9.27% (inactive) | -4.29 | 1.96
Cc1cc(C)nc(NC2=NCC(=O)N2c2ccccc2)n1 | -50.8% (inactive) | -10.6 | 3.13
N#CC1=C(SCC(=O)c2ccccc2)NC2=C(C(=O)CCC2)C1c1ccco1 (configuration not stated) | 77% (inactive) | 12.5 | 20.4
c1ccc(OCc2nn3c(C4CCCCC4)nnc3s2)cc1 | 0.33% (inactive) | -3.2 | 2.15
Cc1cccn2c(=O)c(/C=C(\C#N)S(=O)(=O)c3ccccc3)c(N3CCN(C)CC3)nc12 | 5.64% (inactive) | 13.3 | 3.93
CCOC(=O)CSc1nc(N)c(C#N)c(-c2ccc(OC)cc2)c1C#N | -7.67% (inactive) | -12.5 | 3.97
Cc1cc(C)n(-c2ncnc3sc(C)c(C)c23)n1 | -10.3% (inactive) | 2.85 | 1.35
CCCCCC(=O)N1CC2(C)CN(C(=O)CCCCC)CC(C)(C1)C2=O | -27.8% (inactive) | -0.56 | 1.67
CC(C)OC(=O)CC1=NC(=O)CS1 | -22% (inactive) | -8.97 | 3.69
CCN(CC)c1ccc(C2Nc3cccc4cccc(c34)N2)c(O)c1 | 39.6% (inactive) | 11.2 | 9.18
COc1ccc(OC)c(NC(=O)CSc2nnc(-c3ccco3)n2-c2ccc(C(=O)O)cc2)c1 | 5.68% (inactive) | -8.2 | 4.63
CCOC(=O)NC(Nc1cc(C)on1)(C(F)(F)F)C(F)(F)F | -33.3% (inactive) | -14.8 | 4.42
Cc1cc(=O)oc(C)c1C(=O)Nc1cccc2nonc12 | 38% (inactive) | 7.72 | 3.32
Cc1ccc(S(=O)(=O)NC(=O)Nc2ncc3c(n2)CC(c2ccco2)CC3=O)cc1 (configuration not stated) | -27% (inactive) | 0.34 | 2.73
Cc1ccc(N2CN=c3s/c(=C\c4cccnc4)c(=O)n3C2)cc1 | 8.42% (inactive) | 6.47 | 1.92
